From paper PMC5540273 (PLoS ONE, 2017)

Tests used:
Conditions in all cases: concentration: 1 μM, replicates: in singlicate; n = 1
[1] = test system: MAP3K3
[2] = test system: MAP3K4
[3] = test system: MAP4K2
[4] = test system: MAP4K3
[5] = test system: MAP4K4
[6] = test system: MAP4K5
[7] = test system: MAPKAPK2
[8] = test system: MAPKAPK5
[9] = test system: MARK1
[10] = test system: MARK2
[11] = test system: MARK3
[12] = test system: MARK4
[13] = test system: MAST1
[14] = test system: T1, MEK1
T1 construct: gene MAP2K1

[15] = test system: T2, MEK2
T2 construct: gene MAP2K2

[16] = test system: T3, MEK3
T3 construct: gene MAP2K3

[17] = test system: T4, MEK4
T4 construct: gene MAP2K4

[18] = test system: T5, MEK5
T5 construct: gene MAP2K5

[19] = test system: T6, MEK6
T6 construct: gene MAP2K6

[20] = test system: MELK
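Further: KINOMEscan kinase panel screen.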

Row | Compound | %Inh [1] | %Inh [2] | %Inh [3] | %Inh [4] | %Inh [5] | %Inh [6] | %Inh [7] | %Inh [8] | %Inh [9] | %Inh [10] | %Inh [11] | %Inh [12] | %Inh [13] | %Inh [14] | %Inh [15] | %Inh [16] | %Inh [17] | %Inh [18] | %Inh [19] | %Inh [20]
1 | Cn1ccc2ncnc(Nc3ccc(Oc4cccc(Cl)c4)c(Cl)c3)c21 | 15% | 17% | 14% | 0% | 1% | 0% | 0% | 14% | 0% | 25% | 0% | 9% | 0% | 29% | 31% | 1% | 17% | 99.6% | 27% | 0%
2 | COc1ccc(-c2oc3ncnc(N)c3c2-c2ccc(OC)cc2)cc1 [SB-589132] | 0% | 0% | 0% | 0% | 0% | 0% | 19% | 0% | 0% | 0% | 2% | 0% | 53% | 0% | 0% | 0% | 0% | 88% | 0% | 8%
3 | C[C@H]1CC[C@@H](C(=O)Nc2ccccc2)CN1c1cc(-c2ccc3c(N)n[nH]c3c2)nc(N)n1 [GSK2283293] | 34% | 5% | 0% | 0% | 7% | 0% | 22% | 0% | 0% | 0% | 0% | 0% | 0% | 0% | 0% | 0% | 3% | 11% | 0% | 0%
4 | Fc1cccc(COc2ccc(Nc3ncnc4sc(-c5ccc[nH]5)cc34)cc2Cl)c1 [GW707818] | 0% | 11% | 7% | 4% | 5% | 3% | 9% | 0% | 12% | 1% | 13% | 14% | 1% | 0% | 0% | 0% | 2% | 27% | 0% | 13%
5 | Fc1ccc(-c2ncn(CCCNCc3ccccc3)c2-c2ccncc2)cc1 | 16% | 7% | 14% | 0% | 0% | 12% | 10% | 19% | 0% | 0% | 5% | 0% | 28% | 26% | 20% | 30% | 0% | 31% | 17% | 5%
6 | FC(F)(F)c1ccc(-c2nn3ncccc3c2-c2ccnc(Nc3cccc(C(F)(F)F)c3)n2)cc1 [GW828205] | 21% | 8% | 0% | 0% | 4% | 0% | 0% | 0% | 3% | 0% | 13% | 0% | 12% | 4% | 28% | 0% | 0% | 4% | 0% | 0%
7 | CCC(CC)(CC)n1cnc2c(N)ncnc21 [SKF-97620] | 0% | 0% | 25% | 0% | 0% | 0% | 0% | 10% | 24% | 15% | 34% | 37% | 32% | 10% | 21% | 36% | 43% | 45% | 14% | 0%
8 | COC(=O)c1c(-c2ccccc2)c2cc(Cl)ccc2c(=O)n1Cc1ccc(S(C)(=O)=O)cc1 | 26% | 0% | 3% | 13% | 0% | 0% | 24% | 0% | 0% | 0% | 0% | 0% | 0% | 0% | 29% | 9% | 10% | 0% | 4% | 0%
9 | OCCOCCn1ccc2ncnc(Nc3ccc(Oc4cccc(Cl)c4)c(Cl)c3)c21 | 0% | 0% | 0% | 0% | 0% | 0% | 0% | 0% | 25% | 0% | 0% | 31% | 0% | 8% | 40% | 0% | 0% | 89% | 0% | 0%
10 | O=C(c1ccc(-c2cc(-c3c[nH]nc3-c3ccccn3)ccn2)cc1)N1CCCC1 [GW792479] | 11% | 25% | 0% | 0% | 5% | 0% | 0% | 0% | 0% | 4% | 0% | 15% | 12% | 14% | 30% | 20% | 0% | 30% | 0% | 0%
11 | Cl.Fc1ccccc1COc1ccc(Nc2ncnc3ccc(-c4nnc(C(F)(F)F)o4)cc23)cc1Cl [GW424170] | 0% | 15% | 0% | 0% | 0% | 0% | 0% | 0% | 0% | 0% | 0% | 0% | 0% | 0% | 0% | 0% | 28% | 10% | 0% | 0%
12 | O=c1cc(N2CCOCC2)nc2n(Cc3cccc(Cl)c3)ccn12 [GSK2296823] | 0% | 4% | 0% | 7% | 0% | 0% | 40% | 0% | 0% | 81% | 0% | 5% | 0% | 8% | 0% | 0% | 4% | 13% | 0% | 0%
13 | N#Cc1ccc(Oc2ccc(Nc3ncnc4cc[nH]c34)cc2Cl)cc1 | 27% | 9% | 0% | 24% | 37% | 27% | 0% | 21% | 3% | 0% | 0% | 0% | 38% | 22% | 39% | 37% | 0% | 44% | 19% | 25%
14 | CC(C)(C)OC(=O)NC1CCCN(c2cc(-c3ccc4c(N)n[nH]c4c3)nc(N)n2)C1 (stereo not drawn) [GSK2286096] | 0% | 17% | 0% | 3% | 0% | 0% | 0% | 0% | 0% | 0% | 0% | 0% | 0% | 100% | 0% | 0% | 7% | 30% | 0% | 0%
15 | COc1ccc(Nc2nccc(N3CCC(NC(=O)Nc4ccc5c(c4)OCO5)C3)n2)cc1 (stereo not drawn) [GSK1379745] | 0% | 15% | 0% | 5% | 5% | 4% | 17% | 0% | 0% | 0% | 13% | 9% | 0% | 0% | 0% | 0% | 25% | 32% | 0% | 0%
16 | CC(C)(C)c1ccc(-n2cnc3c(N)ncnc32)cc1 [SKF-97263] | 0% | 10% | 11% | 5% | 6% | 6% | 23% | 8% | 0% | 0% | 0% | 0% | 0% | 0% | 10% | 0% | 21% | 44% | 0% | 13%
17 | Nc1nccc2scc(-c3ccc4c(c3)CCN4C(=O)Cc3cc(F)ccc3F)c12 [GSK2587663] | 0% | 10% | 0% | 3% | 0% | 9% | 20% | 0% | 0% | 0% | 4% | 0% | 9% | 0% | 0% | 0% | 5% | 67% | 0% | 0%
18 | FC(F)(F)c1cc(Nc2nccc(-c3c(-c4ccc(Cl)cc4)nn4ncccc34)n2)ccc1Cl [GW829351] | 0% | 0% | 0% | 0% | 0% | 0% | 0% | 0% | 0% | 0% | 0% | 17% | 20% | 6% | 21% | 0% | 0% | 1% | 0% | 0%
19 | O=C(Nc1ccccc1F)NC1CCN(c2ccnc(Nc3ccc(F)cc3)n2)C1 (stereo not drawn) [GSK1379722] | 0% | 14% | 0% | 0% | 0% | 0% | 18% | 0% | 0% | 0% | 0% | 0% | 14% | 0% | 0% | 0% | 25% | 12% | 0% | 0%
20 | COC(=O)c1cccc(NC(=O)NCCNc2ccnc(Nc3ccc(F)cc3)n2)c1 [GSK1379883] | 0% | 0% | 0% | 0% | 0% | 0% | 24% | 0% | 0% | 0% | 0% | 2% | 0% | 1% | 0% | 0% | 13% | 9% | 0% | 17%
21 | COc1ccc(NC(=O)Nc2ccc(C)c(-c3ccc(C(=O)Nc4ccncc4)cc3)c2)cc1 [GSK1398475] | 0% | 0% | 0% | 0% | 0% | 0% | 6% | 0% | 0% | 0% | 0% | 0% | 0% | 0% | 0% | 0% | 18% | 0% | 0% | 6%
